# Source: article PMC7862700, “An all-to-all approach to the identification of sequence-specific readers for epigenetic DNA modifications on cytosine”
# What was measured:
# Test in all cases: DAPPL (digital affinity profiling via proximity ligation, sequencing); 10 mM Tris-HCl pH 7.5, 50 mM NaCl, 1 mM DTT, 4% glycerol, room temperature, 30 min; GST-TFs on glutathione beads, 16-mer random dsDNA library, 0.1% formaldehyde crosslink after washing; high values mean tight binding
# Conditions in all cases: protein: recombinant; tags: N-terminal GST; dsDNA, one strand shown
# [1] = target: ETV1 (Homo sapiens, UniProt P50549 1-477)
# Sequence of ETV1 (P50549 whole entry, the tested form may be a part): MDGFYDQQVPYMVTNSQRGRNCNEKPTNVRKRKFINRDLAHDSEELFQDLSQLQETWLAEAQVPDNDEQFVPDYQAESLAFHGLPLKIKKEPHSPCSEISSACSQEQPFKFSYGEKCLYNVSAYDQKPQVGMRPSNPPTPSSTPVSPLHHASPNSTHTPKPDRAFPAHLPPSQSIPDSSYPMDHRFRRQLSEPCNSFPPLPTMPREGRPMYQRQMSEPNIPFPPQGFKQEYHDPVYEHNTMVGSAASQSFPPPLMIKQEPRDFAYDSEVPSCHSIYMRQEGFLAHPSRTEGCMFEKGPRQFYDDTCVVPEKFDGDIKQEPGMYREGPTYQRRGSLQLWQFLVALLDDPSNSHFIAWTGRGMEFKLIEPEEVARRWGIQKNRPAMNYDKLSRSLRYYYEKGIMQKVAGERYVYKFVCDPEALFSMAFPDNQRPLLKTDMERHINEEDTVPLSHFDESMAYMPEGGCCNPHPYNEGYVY
# Summary of the method: (§1)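 Pools of DNA-barcoded human transcription factors, expressed in yeast as GST fusions on glutathione beads and combined with a tag-only sample, were incubated with 200 nmole of a 16-mer random double-stranded DNA library. Incubation took 30 min at room temperature in Tris/NaCl/DTT/glycerol buffer and was followed by washing, 0.1% formaldehyde crosslinking, proximity ligation (BsaI/T4 ligase, 1 h, 37 °C), PCR amplification and sequencing on an Illumina NextSeq500. Binding signal is the ratio of a hexamer's read frequency for a factor to its frequency for the tag-only sample.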
# [2] = target: T1, ERF (Homo sapiens, UniProt P50548 1-548)
# T1 sequence: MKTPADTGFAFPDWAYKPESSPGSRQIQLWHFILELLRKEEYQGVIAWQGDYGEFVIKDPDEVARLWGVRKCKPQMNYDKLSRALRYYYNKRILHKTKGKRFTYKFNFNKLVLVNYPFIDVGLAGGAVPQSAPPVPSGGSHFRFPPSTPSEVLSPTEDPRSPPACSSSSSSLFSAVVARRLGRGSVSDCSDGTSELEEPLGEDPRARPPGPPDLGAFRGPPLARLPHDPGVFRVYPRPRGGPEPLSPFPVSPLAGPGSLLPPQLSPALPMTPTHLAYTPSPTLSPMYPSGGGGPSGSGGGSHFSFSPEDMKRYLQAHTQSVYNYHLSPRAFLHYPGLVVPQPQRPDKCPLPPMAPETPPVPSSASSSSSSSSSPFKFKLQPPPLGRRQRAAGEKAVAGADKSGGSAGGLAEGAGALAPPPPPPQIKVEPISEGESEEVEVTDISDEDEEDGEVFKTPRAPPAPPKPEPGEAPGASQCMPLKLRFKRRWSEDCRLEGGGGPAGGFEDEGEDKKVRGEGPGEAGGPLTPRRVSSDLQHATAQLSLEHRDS
# Summary of the method: as §1
# [3] = target: T2, ETV3L (Homo sapiens, UniProt Q6ZN32 1-361)
# T2 sequence: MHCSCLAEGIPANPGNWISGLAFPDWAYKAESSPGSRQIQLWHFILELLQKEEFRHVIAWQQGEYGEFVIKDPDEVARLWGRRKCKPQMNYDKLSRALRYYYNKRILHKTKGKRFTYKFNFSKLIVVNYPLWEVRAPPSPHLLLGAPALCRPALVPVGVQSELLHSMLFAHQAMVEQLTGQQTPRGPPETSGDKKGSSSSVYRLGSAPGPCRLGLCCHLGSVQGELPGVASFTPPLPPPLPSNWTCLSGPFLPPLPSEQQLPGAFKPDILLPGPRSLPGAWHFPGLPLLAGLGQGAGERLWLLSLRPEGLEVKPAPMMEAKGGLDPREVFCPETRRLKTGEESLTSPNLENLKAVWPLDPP
# Summary of the method: as §1
# [4] = target: T3, ETS2 (Homo sapiens, UniProt P15036 1-469)
# T3 sequence: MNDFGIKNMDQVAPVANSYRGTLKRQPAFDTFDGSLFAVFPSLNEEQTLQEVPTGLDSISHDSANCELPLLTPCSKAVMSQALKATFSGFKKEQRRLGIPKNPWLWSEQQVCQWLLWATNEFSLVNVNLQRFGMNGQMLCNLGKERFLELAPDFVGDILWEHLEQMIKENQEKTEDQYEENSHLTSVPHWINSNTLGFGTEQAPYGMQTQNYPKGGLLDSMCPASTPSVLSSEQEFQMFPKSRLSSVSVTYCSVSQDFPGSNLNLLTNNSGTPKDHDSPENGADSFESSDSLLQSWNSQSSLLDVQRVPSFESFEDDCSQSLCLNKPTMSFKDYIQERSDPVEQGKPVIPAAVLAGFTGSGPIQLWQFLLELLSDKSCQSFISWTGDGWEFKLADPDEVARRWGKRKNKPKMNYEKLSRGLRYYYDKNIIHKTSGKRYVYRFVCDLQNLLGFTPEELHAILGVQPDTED
# Summary of the method: as §1
# [5] = target: T4, SPDEF (Homo sapiens, UniProt O95238 1-335)
# T4 sequence: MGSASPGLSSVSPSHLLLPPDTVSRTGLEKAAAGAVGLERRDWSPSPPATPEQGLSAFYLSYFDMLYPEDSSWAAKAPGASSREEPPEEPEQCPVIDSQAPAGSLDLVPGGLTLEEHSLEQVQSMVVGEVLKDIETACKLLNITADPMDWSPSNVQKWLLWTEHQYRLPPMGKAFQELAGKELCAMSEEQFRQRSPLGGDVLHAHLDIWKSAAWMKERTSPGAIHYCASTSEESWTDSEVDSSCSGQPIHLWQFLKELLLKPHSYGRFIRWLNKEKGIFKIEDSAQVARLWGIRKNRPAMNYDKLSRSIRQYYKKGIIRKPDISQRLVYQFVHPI
# Summary of the method: as §1
# [6] = target: T5, ETV7 (Homo sapiens, UniProt Q9Y603 1-341)
# T5 sequence: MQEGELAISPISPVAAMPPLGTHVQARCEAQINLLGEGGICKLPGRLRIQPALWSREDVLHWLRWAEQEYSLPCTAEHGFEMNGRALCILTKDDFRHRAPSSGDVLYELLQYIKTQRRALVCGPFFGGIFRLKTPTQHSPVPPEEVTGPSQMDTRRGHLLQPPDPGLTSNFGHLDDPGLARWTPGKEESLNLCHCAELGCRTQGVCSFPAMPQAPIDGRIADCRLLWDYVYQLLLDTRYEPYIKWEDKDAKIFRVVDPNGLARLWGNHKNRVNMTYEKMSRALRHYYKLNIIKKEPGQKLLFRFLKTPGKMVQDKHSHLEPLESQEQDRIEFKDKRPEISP
# Summary of the method: as §1
# [7] = target: T6, ELF5 (Homo sapiens, UniProt Q9UKW6-2 1-255)
# T6 sequence: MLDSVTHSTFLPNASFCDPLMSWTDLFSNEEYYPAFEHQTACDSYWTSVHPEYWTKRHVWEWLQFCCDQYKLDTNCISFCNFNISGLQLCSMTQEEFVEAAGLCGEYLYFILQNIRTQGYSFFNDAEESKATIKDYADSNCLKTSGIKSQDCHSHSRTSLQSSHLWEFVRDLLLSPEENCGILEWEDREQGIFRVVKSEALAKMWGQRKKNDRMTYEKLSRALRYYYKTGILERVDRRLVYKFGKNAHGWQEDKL
# Summary of the method: as §1
# [8] = target: T7, ETV3 (Homo sapiens, UniProt P41162-2 1-143)
# T7 sequence: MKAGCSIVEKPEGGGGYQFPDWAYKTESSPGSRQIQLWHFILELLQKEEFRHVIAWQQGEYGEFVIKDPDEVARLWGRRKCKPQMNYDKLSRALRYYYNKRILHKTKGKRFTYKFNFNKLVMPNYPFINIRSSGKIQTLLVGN
# Summary of the method: as §1
# [9] = target: ETV6 (Homo sapiens, UniProt P41212 1-452)
# Sequence of ETV6 (P41212 whole entry): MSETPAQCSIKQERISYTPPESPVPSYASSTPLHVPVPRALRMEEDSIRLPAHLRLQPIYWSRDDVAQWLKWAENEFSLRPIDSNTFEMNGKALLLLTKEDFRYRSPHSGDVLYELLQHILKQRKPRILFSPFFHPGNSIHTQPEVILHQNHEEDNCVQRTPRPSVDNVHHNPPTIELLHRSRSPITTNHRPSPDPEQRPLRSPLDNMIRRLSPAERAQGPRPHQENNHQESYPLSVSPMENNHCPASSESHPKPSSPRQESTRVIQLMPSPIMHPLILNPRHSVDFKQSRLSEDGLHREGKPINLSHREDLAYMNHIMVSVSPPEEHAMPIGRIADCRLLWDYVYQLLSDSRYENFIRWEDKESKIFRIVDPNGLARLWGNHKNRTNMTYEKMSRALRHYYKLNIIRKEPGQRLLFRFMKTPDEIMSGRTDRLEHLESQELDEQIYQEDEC
# Summary of the method: as §1
sequence,measurement,setting,value
TTCCCG,binding signal,[1],"1.88 fold enrichment (6-mer frequency, TF over GST control)"
same,binding signal,[2],"1.75 fold enrichment (6-mer frequency, TF over GST control)"
same,binding signal,[3],"1.9 fold enrichment (6-mer frequency, TF over GST control)"
same,binding signal,[4],"1.97 fold enrichment (6-mer frequency, TF over GST control)"
same,binding signal,[5],"2.05 fold enrichment (6-mer frequency, TF over GST control)"
same,binding signal,[6],"1.88 fold enrichment (6-mer frequency, TF over GST control)"
same,binding signal,[7],"2.91 fold enrichment (6-mer frequency, TF over GST control)"
same,binding signal,[8],"1.92 fold enrichment (6-mer frequency, TF over GST control)"
same,binding signal,[9],"2.15 fold enrichment (6-mer frequency, TF over GST control)"
